Drawing on PubChem BioAssay (EPA / NIEHS), this text covers AC50 and outcome for 40 compounds.

Activity calls are given as the source filed them. How the source made its calls: active means hit-call score of the fitted dose curve at least 0.9, where 1 is the maximum; inconclusive means response in the unintended direction; inactive means score below 0.9.

As usually defined, the AC50 is the concentration at which the activity in the assay is half-maximal.

Chain of Estrogen receptor beta (Homo sapiens) (Q92731 whole entry, looked up, the tested form may be a part): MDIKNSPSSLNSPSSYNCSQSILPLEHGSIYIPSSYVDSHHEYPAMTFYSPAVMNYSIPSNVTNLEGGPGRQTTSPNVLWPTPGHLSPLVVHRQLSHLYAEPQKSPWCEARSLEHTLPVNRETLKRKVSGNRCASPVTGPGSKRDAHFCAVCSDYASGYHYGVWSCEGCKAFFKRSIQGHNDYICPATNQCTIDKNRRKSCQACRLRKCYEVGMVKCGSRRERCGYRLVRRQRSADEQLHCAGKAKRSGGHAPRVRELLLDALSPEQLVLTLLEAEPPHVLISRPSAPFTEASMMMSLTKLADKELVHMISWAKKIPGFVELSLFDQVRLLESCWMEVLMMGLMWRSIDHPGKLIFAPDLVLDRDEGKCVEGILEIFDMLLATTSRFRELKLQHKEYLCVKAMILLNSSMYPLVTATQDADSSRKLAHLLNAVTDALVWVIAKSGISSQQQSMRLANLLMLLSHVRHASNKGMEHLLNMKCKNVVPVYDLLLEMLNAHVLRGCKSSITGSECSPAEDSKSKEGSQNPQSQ

The target in this experiment is Estrogen receptor beta (Homo sapiens) (UniProt Q92731). The experiment in a line: OT_ER_ERbERb_1440: Odyssey Thera (OT) 24-hour HEK293T Protein-Complementation Assay for Estrogen Receptor-beta/-beta Homodimer (AID 2283380).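 Further: scored as signal increase over DMSO baseline for both agonists and antagonists.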 On the procedure:
OT_ER_ERbERb_1440 is a cell-based assay that uses HEK293T, a human kidney cell line, with measurements taken at 24 hours after chemical dosing in a 384-well plate.OT_ER_ERbERb_1440 is one of one assay component(s) measured or calculated from the OT_ER_ERbERb_1440 assay. It is designed to make measurements of protein fragment complementation, a form of binding reporter, as detected with fluorescence intensity signals by Protein-fragment Complementation technology.Data from the assay component OT_ER_ERbERb_1440 was analyzed into 1 assay endpoint. This assay endpoint, OT_ER_ERbERb_1440, was analyzed in the positive analysis fitting direction relative to DMSO as the negative control and baseline of activity. Using a type of binding reporter, measures of receptor for gain-of-signal activity can be used to understand the binding at the pathway-level as they relate to the gene ESR2. Furthermore, this assay endpoint can be referred to as a primary readout, because the performed assay has only produced 1 assay endpoint. To generalize the intended target to other relatable targets, this assay endpoint is annotated to the nuclear receptor intended target family, where the subfamily is steroidal.
Protein-fragment complementation assay, or PCA, is a method for the identification and quantification of protein-protein interactions. In the PCA, the proteins of interest ("bait" and "prey") are each covalently linked to fragments of a third protein (e.g. DHFR, which acts as a "reporter"). Interaction between the bait and the prey proteins brings the fragments of the reporter protein in close proximity to allow them to form a functional reporter protein whose activity can be measured. The OT ER beta / ER beta assay is a homodimer PCA of the ligand binding domain (LBD; amino acids 310-547) of human ER beta stably expressed in HEK293T cells. […] Cells are fixed in 4 percent formaldehyde and stained with Draq5 (BioStatus) to identify cells prior to signal detection. Fluorescent signal in the basal state of the assay is very low and is primarily punctuate and cytoplasmic. Modulation of this assay is quantified as an increase in mean fluorescence intensity in the nucleus (for agonists) or in the nucleus and cytoplasm (antagonists) relative to vehicle controls, and can be quantified on a high content imaging device or a laser scanning cytometer. The latter instrument is favored for this assay because of the rapid mode of data acquisition, the ability to acquire data from the entire cell population in a well (as opposed to a fraction of the well on the high content devices) and the larger dynamic range typically achieved with this instrument. To assess sensitivity of the ER beta/ER beta LBD assay to ligand, cells were treated with the ER agonist 17- beta-estradiol (E2) in 10-point concentration- response format for 24 hours and monitored response on a laser scanning plate cytometer (Acumen eX3; TTP Lab Tech).
Turning to `COc1ccc(-c2coc3cc(O)cc(O)c3c2=O)cc1`, the AC50 is 2.61 µM (active).
`CCCCCCCCCCCCCCCCCCOS(=O)(=O)O`: the AC50 was 12.6 µM (active).
With `CCCCCCCCCCCCCC(=O)OC(C)C`, the call was inactive.
On the same count and under the same terms, under `CC(C)(C)C1CCC(=O)CC1` stands “inactive”.
Regarding `Cc1c(C(=O)c2c[nH]n(C)c2=O)ccc(S(C)(=O)=O)c1C1=NOCC1`, the compound was called inactive.
Take `Nc1ccc(C(=O)O)cc1`: the outcome was inactive.
For the compound `CO[Si](C)(C)OC`, the result was inactive.
As for `CC1=CCC2CC1C2(C)C` (stereo not given), the result was inactive.
As for `COC(=O)c1ccccc1C`, the compound was classed as inactive.
Consider `COc1ccc(C(=O)c2ccccc2)c(O)c1`, for which the AC50 was 57.8 µM (active).
Same read-out and setting: under `O=C(Nc1ccccc1)c1cc(Cl)ccc1O` stands 33.9 µM (active).
Consider `O=C(O)C1CCC(C(=O)O)CC1` (stereo not given), for which the outcome was inactive.
Take `c1ccc(Nc2cccc3ccccc23)cc1`: the AC50 was 37.3 µM (active).
Turning to `O=C(OCc1ccccc1)c1ccc(O)cc1`, the AC50 is 5.67 µM (active).
For `CCCCCCCCC(CO)CCCCCC` (stereo not given), the compound was called inactive.
In the case of `CC1(C)[C@@H]2CC[C@@]1(C)C(=O)C2`, the compound was classed as inactive.
Regarding `CCCCCCCO`, the result was inactive.
Turning to `CC(=O)OCc1ccccc1`, the result was inactive.
On the same count and under the same terms, as for `Cc1ccc([N+](=O)[O-])cc1N`, the entry is “inactive”; as for `CCCCCCCCCC[N+](C)(CCCCCCCCCC)CCC[Si](OC)(OC)OC`, “inactive”.
`CCCCNS(=O)(=O)c1ccccc1`: the outcome was inactive.
As for `CC(CCC(=O)O)(c1ccc(O)cc1)c1ccc(O)cc1`, the AC50 is 52.3 µM (active).
For the compound `C1CNCCN1`, the outcome was inactive.
As to `Oc1ccccc1Cc1ccccc1O`, the AC50 was 11.8 µM (active).
As to `CCCCNC(=S)NCCCC`, the compound was classed as inactive.
As for `CCCCC(C=O)CC` (stereo not given), the call was inactive.
With `CCCCCCCCCC(C)=O`, the compound was classed as inactive.
For the compound `CC(=O)OC1CCCCC1C(C)(C)C` (stereo not given), the call was inactive.
For the compound `CCCCCCCCCCCC(=O)N(C)CC(=O)O`, the result was inactive.
`CCCCC(CC)COS(=O)(=O)O` (stereo not given): the result was inactive.
As for `CCOC(=O)C1=NOC(c2ccccc2)(c2ccccc2)C1`, the outcome was inactive.
As for `CCCC=C(C=O)CC`, the outcome was inactive.
In the case of `CCCCCCCOC(=O)c1ccc(O)cc1`, the AC50 was 5.06 µM (active).
With `CCOC(=O)c1ccc(C)cc1`, the result was inactive.
As for `CN(C)c1ccc2nc3ccc(=[N+](C)C)cc-3sc2c1`, the AC50 is 14.7 µM (active).
Consider `CCCCc1ccc(Cl)cc1`, for which the compound was classed as inactive.
As for `C=C1C[C@H]2[C@@H]3C=C(C)C4=CC(=O)CC[C@]4(C)[C@H]3CC[C@]2(C)[C@@]1(OC(C)=O)C(C)=O`, the call was inactive.
On the same count and under the same terms, under `CCC[Si](OC)(OC)OC` stands “inactive”; under `CCCCCC(=O)OCC`, “inactive”.
In the case of `CCCCCCCCCCCCc1ccc(O)cc1`, the AC50 is 0.981 µM (active).
